# According to PubChem BioAssay (NCI):
# The panel holds about 79,000 compounds, 15% with a hit somewhere; the sample as a whole holds those more often. Unmarked numbers belong to inactive results. Activity calls are given as the source filed them. Rule as the data show it: active = growth inhibition above about 70%; inactive = the rest.
# Experiments:
# [1] = NCI Yeast Anticancer Drug Screen. Data for the mec2-1 strain (AID 157); details: S. cerevisiae mec2-1 strain, active compounds read high
# In short: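 Using mec2-1 yeast: add compound, measure growth, express inhibition versus vehicle-treated cultures.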
# [2] = NCI Yeast Anticancer Drug Screen. Data for the rad14 strain (AID 159);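 also: 0% = growth of vehicle-treated control cultures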; details: S. cerevisiae rad14 strain growth inhibition, active compounds read high
# In short: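 Screen for anticancer potential: a yeast strain altered in DNA damage repair is grown with compound, and reduced growth is quantified against vehicle controls.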
# [3] = NCI Yeast Anticancer Drug Screen. Data for the sgs1 mgt1 strain (AID 161);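 also: 0% = growth of cultures given vehicle only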; details: S. cerevisiae sgs1 mgt1 strain, active compounds read high
# In short: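 Percent growth inhibition was derived by comparing compound-exposed mutant yeast with vehicle-exposed cultures. The strain carries alterations in DNA damage repair.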
# [4] = NCI Yeast Anticancer Drug Screen. Data for the CLN2oe strain (AID 163);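 also: 0% = growth of vehicle-only control cultures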; details: S. cerevisiae CLN2oe strain, active compounds read high
# In short: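 Whole-cell yeast growth assay. A strain engineered for altered cell-cycle control received compound, and inhibition relative to vehicle-treated cultures was recorded.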
# [5] = NCI Yeast Anticancer Drug Screen. Data for the cln2 rad14 strain (AID 165);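 also: 0% = growth equal to vehicle treated cultures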; details: S. cerevisiae cln2 rad14 strain, active compounds read high
# In short: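 Yeast strain cln2 rad14, bearing defects in cell cycle control and DNA repair, serves as the test system; values reflect growth inhibition compared with vehicle.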
# [6] = NCI Yeast Anticancer Drug Screen. Data for the bub3 strain (AID 167); details: S. cerevisiae bub3 mutant strain, active compounds read high
# In short: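 Screening used yeast with an engineered genetic alteration affecting cell cycle control. Compound-exposed cultures were compared with vehicle cultures, and reduced growth was taken as inhibition.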
# [7] = NCI Yeast Anticancer Drug Screen. Data for the wt2 strain (AID 169);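 also: 0% = growth of vehicle-treated yeast cultures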; details: S. cerevisiae wt2 strain growth inhibition, active compounds read high
# In short: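 Treated yeast vs. vehicle-treated yeast: growth inhibition determined.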
# [8] = NCI Yeast Anticancer Drug Screen. Data for the mlh1 strain (AID 171);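 also: 0% = growth of vehicle-treated control cultures of the same strain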; details: S. cerevisiae mlh1 strain growth inhibition, active compounds read high
# In short: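 A yeast strain with a defined genetic lesion serves as the test organism. Cultures receive compound or vehicle, and growth is measured.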
# [9] = NCI Yeast Anticancer Drug Screen. Data for the mlh1 rad18 strain (AID 175); details: S. cerevisiae mlh1 rad18 strain growth inhibition, active compounds read high
# In short: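 Steps: expose repair-defective yeast to compound; measure growth; express inhibition against vehicle-treated controls.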
# [10] = NCI Yeast Anticancer Drug Screen. Data for the rad18 strain (AID 177); details: S. cerevisiae rad18 mutant growth inhibition, active compounds read high
# In short: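 Measured value is growth inhibition of a yeast strain bearing a DNA repair alteration, referenced to vehicle-treated cells.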
# [11] = NCI Yeast Anticancer Drug Screen. Data for the rad52 strain (AID 147);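 also: 0% = growth of vehicle-treated control cultures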; details: S. cerevisiae rad52 mutant growth inhibition, active compounds read high
# In short: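 Here a repair-compromised yeast strain receives each compound; its growth is then quantified and normalised to vehicle-only controls.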
# [12] = NCI Yeast Anticancer Drug Screen. Data for the wt1 strain (AID 149);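 also: 0% = growth of vehicle-treated wt1 cultures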; details: S. cerevisiae wt1 strain (SPY 50644) growth inhibition, active compounds read high
# In short: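 Using yeast strain wt1, compound-induced growth inhibition was determined against vehicle-treated cultures.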
# [13] = NCI Yeast Anticancer Drug Screen. Data for the rad50EPP+ strain (AID 151);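 also: 0% = growth of vehicle-treated control cultures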; details: S. cerevisiae rad50 mutant strain, active compounds read high
# In short: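 Read-out is yeast growth inhibition relative to vehicle; cells used were the rad50EPP+ strain.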
# [14] = NCI Yeast Anticancer Drug Screen. Data for the mgt1 strain (AID 153); details: S. cerevisiae mgt1 mutant growth inhibition, active compounds read high
# In short: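 Measured: inhibition of mgt1 yeast growth by compound, normalized to vehicle-treated cultures.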
# [15] = NCI Yeast Anticancer Drug Screen. Data for the rad50 strain (AID 155);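 also: 0% = growth of vehicle-only cultures of the same strain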; details: S. cerevisiae rad50 strain growth inhibition, active compounds read high
# In short: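 Relative growth inhibition (compound vs vehicle) was measured in yeast with a defined repair-gene alteration.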
# [16] = NCI Yeast Anticancer Drug Screen. Data for the sgs1 strain (AID 173);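 also: 0% = growth of vehicle-only control cultures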; details: S. cerevisiae sgs1 mutant, active compounds read high
# In short: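 A genetically defined yeast mutant is incubated with the test compound, and its growth is compared to that of the same strain given vehicle.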
# [17] = at 5.0 µM (retest, dose inferred, filed as 0.5)
# [18] = at 50.0 µM (retest, dose inferred, filed as 5.0)
smiles,measurement,setting,value
O=c1ccc2ccccc2c2ccccc12,growth inhibition,[1]; [17],1%
same,growth inhibition,[1]; at 11.0 µM,82% (active)
same,growth inhibition,[1]; at 33.0 µM,99% (active)
same,growth inhibition,[1]; [18],99% (active)
same,growth inhibition,[1]; at 50.0 µM,93.9% (active)
same,growth inhibition,[1]; at 100.0 µM,100% (active)
same,growth inhibition,[2]; at 1.2 µM,-9%
same,growth inhibition,[2]; at 3.7 µM,1%
same,growth inhibition,[2]; at 11.0 µM,63%
same,growth inhibition,[2]; at 33.0 µM,98% (active)
same,growth inhibition,[2]; at 100.0 µM,97% (active)
same,growth inhibition,[3]; [17],6%
same,growth inhibition,[3]; [18],98% (active)
same,growth inhibition,[3]; at 50.0 µM,91.6% (active)
same,growth inhibition,[4]; at 1.2 µM,20%
same,growth inhibition,[4]; at 3.7 µM,25%
same,growth inhibition,[4]; at 11.0 µM,87% (active)
same,growth inhibition,[4]; at 33.0 µM,100% (active)
same,growth inhibition,[4]; at 100.0 µM,100% (active)
same,growth inhibition,[5]; [17],5%
same,growth inhibition,[5]; [18],99% (active)
same,growth inhibition,[5]; at 50.0 µM,90.4% (active)
same,growth inhibition,[6]; at 1.2 µM,5%
same,growth inhibition,[6]; at 3.7 µM,47%
same,growth inhibition,[6]; [17],50%
same,growth inhibition,[6]; at 11.0 µM,88% (active)
same,growth inhibition,[6]; at 33.0 µM,98% (active)
same,growth inhibition,[6]; [18],99% (active)
same,growth inhibition,[6]; at 50.0 µM,90.6% (active)
same,growth inhibition,[6]; at 100.0 µM,98% (active)
same,growth inhibition,[7]; at 1.2 µM,-27%
same,growth inhibition,[7]; at 3.7 µM,2%
same,growth inhibition,[7]; at 11.0 µM,69%
same,growth inhibition,[7]; at 33.0 µM,98% (active)
same,growth inhibition,[7]; at 100.0 µM,99% (active)
same,growth inhibition,[8]; at 1.2 µM,15%
same,growth inhibition,[8]; at 3.7 µM,55%
same,growth inhibition,[8]; at 11.0 µM,83% (active)
same,growth inhibition,[8]; at 33.0 µM,99% (active)
same,growth inhibition,[8]; at 100.0 µM,99% (active)
same,growth inhibition,[9]; [17],39%
same,growth inhibition,[9]; [18],99% (active)
same,growth inhibition,[9]; at 50.0 µM,90.9% (active)
same,growth inhibition,[10]; at 1.2 µM,-4%
same,growth inhibition,[10]; at 3.7 µM,-3%
same,growth inhibition,[10]; at 11.0 µM,76% (active)
same,growth inhibition,[10]; at 33.0 µM,97% (active)
same,growth inhibition,[10]; at 100.0 µM,97% (active)
OC(/C=C/c1ccccc1)(Cc1cc(-c2ccccc2)n[nH]1)c1ccccc1 (stereo unspecified),growth inhibition,[11]; at 1.2 µM,14%
same,growth inhibition,[11]; at 3.7 µM,14%
same,growth inhibition,[11]; at 11.0 µM,11%
same,growth inhibition,[11]; at 33.0 µM,14%
same,growth inhibition,[11]; at 100.0 µM,9%
same,growth inhibition,[12]; at 1.2 µM,9%
same,growth inhibition,[12]; at 3.7 µM,5%
same,growth inhibition,[12]; at 11.0 µM,7%
same,growth inhibition,[12]; at 33.0 µM,8%
same,growth inhibition,[12]; at 100.0 µM,9%
same,growth inhibition,[13]; at 1.2 µM,12%
same,growth inhibition,[13]; at 3.7 µM,11%
same,growth inhibition,[13]; at 11.0 µM,14%
same,growth inhibition,[13]; at 33.0 µM,13%
same,growth inhibition,[13]; at 100.0 µM,13%
same,growth inhibition,[14]; at 1.2 µM,9%
same,growth inhibition,[14]; at 3.7 µM,12%
same,growth inhibition,[14]; at 11.0 µM,10%
same,growth inhibition,[14]; at 33.0 µM,12%
same,growth inhibition,[14]; at 100.0 µM,13%
same,growth inhibition,[15]; at 1.2 µM,8%
same,growth inhibition,[15]; at 3.7 µM,7%
same,growth inhibition,[15]; [17],-3%
same,growth inhibition,[15]; at 11.0 µM,4%
same,growth inhibition,[15]; at 33.0 µM,11%
same,growth inhibition,[15]; [18],97% (active)
same,growth inhibition,[15]; at 50.0 µM,98.6% (active)
same,growth inhibition,[15]; at 100.0 µM,8%
same,growth inhibition,[1]; at 1.2 µM,9%
same,growth inhibition,[1]; at 3.7 µM,11%
same,growth inhibition,[1]; [17],1%
same,growth inhibition,[1]; at 11.0 µM,12%
same,growth inhibition,[1]; at 33.0 µM,13%
same,growth inhibition,[1]; [18],97% (active)
same,growth inhibition,[1]; at 50.0 µM,99.1% (active)
same,growth inhibition,[1]; at 100.0 µM,12%
same,growth inhibition,[2]; at 1.2 µM,15%
same,growth inhibition,[2]; at 3.7 µM,15%
same,growth inhibition,[2]; at 11.0 µM,13%
same,growth inhibition,[2]; at 33.0 µM,17%
same,growth inhibition,[2]; at 100.0 µM,16%
same,growth inhibition,[3]; [17],17%
same,growth inhibition,[3]; [18],97% (active)
same,growth inhibition,[3]; at 50.0 µM,97.8% (active)
same,growth inhibition,[4]; at 1.2 µM,23%
same,growth inhibition,[4]; at 3.7 µM,24%
same,growth inhibition,[4]; at 11.0 µM,24%
same,growth inhibition,[4]; at 33.0 µM,26%
same,growth inhibition,[4]; at 100.0 µM,24%
same,growth inhibition,[5]; [17],-19%
same,growth inhibition,[5]; [18],94% (active)
same,growth inhibition,[5]; at 50.0 µM,98.3% (active)
same,growth inhibition,[6]; at 1.2 µM,3%
same,growth inhibition,[6]; at 3.7 µM,3%
same,growth inhibition,[6]; [17],-10%
same,growth inhibition,[6]; at 11.0 µM,2%
same,growth inhibition,[6]; at 33.0 µM,7%
same,growth inhibition,[6]; [18],98% (active)
same,growth inhibition,[6]; at 50.0 µM,99.2% (active)
same,growth inhibition,[6]; at 100.0 µM,6%
same,growth inhibition,[7]; at 1.2 µM,-11%
same,growth inhibition,[7]; at 3.7 µM,-8%
same,growth inhibition,[7]; at 11.0 µM,-15%
same,growth inhibition,[7]; at 33.0 µM,-8%
same,growth inhibition,[7]; at 100.0 µM,-14%
same,growth inhibition,[16]; at 1.2 µM,-9%
same,growth inhibition,[16]; at 3.7 µM,6%
same,growth inhibition,[16]; at 11.0 µM,4%
same,growth inhibition,[16]; at 33.0 µM,9%
same,growth inhibition,[16]; at 100.0 µM,1%
same,growth inhibition,[9]; [17],18%
same,growth inhibition,[9]; [18],97% (active)
same,growth inhibition,[9]; at 50.0 µM,98.7% (active)
same,growth inhibition,[10]; at 1.2 µM,12%
same,growth inhibition,[10]; at 3.7 µM,12%
same,growth inhibition,[10]; at 11.0 µM,11%
same,growth inhibition,[10]; at 33.0 µM,15%
same,growth inhibition,[10]; at 100.0 µM,24%
